Rows were chosen to be rich in hits. Some 12% of all compounds tested hit in one or more screens of this group.
SARS PLpro yeast – qHTS of Yeast-based Assay for SARS-CoV PLP | AID 485353, 2010 | S. cerevisiae expressing SARS-CoV PLpro, growth rescue | Potency, µM (doses to about 32.9 µM), hits mostly activators | 0.19% of 330,000 active; also: nearly all actives have a fitted effect of over 55% in size
CHX counter – Cycloheximide Counterscreen for Small Molecule Inhibitors of Shiga Toxin. cell reporter, cycloheximide protein synthesis inhibition counterscreen. max response, %. AID 2314, 2010. 12% of 300,000 active; in the data active = max response mostly above about 13%, no sharp cut-off; inactive = mostly below about 14%; also: read at 38.3 µM for the half of the compounds with a filed dose
NS1 function inh – qHTS Assay for Inhibitors of Influenza NS1 Protein Function | Potency, µM (doses to about 46.1 µM) | 0.4% of 270,000 active; also: actives are rising curves; nearly all actives have a fitted effect of over 50% in size
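Recovery from NS1-induced slow growth read by OD600 in budding yeast switched to galactose assay medium (pH 6.0, -URA) at 1:100 dilution. Compound 23 nl per well; the matching strain lacking NS1 serves as control.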
Shiga toxin inh – A qHTS for Small Molecule Inhibitors of Shiga Toxin | Vero cells, Shiga toxin protein synthesis inhibition reporter | 9.2% of 290,000 active | AID 2315, 2010 | inhibition, % at 38.7 µM; in the data active = inhibition mostly above about 28%, no sharp cut-off; inactive = mostly below about 43%
Of the large screens only hits and unclear results are named; the others gave an inactive call. Unless noted, calls follow the shape of the full dose curve.

CC1CN(C(=S)Nc2ccccc2)N(c2ccccc2)C1 (centres undefined)	none (no result: NS1 function inh)
Cn1c(SCC(=O)c2ccc3c(c2)OCCO3)nnc1C1CC1	CHX counter 18, Shiga toxin inh 44
OC[C@@H](O)[C@H](O)C(/C=N/Nc1ccccc1)=N\Nc1ccccc1	CHX counter 28
CC1(c2ccc3ccccc3c2)NC(=O)N(CC(=O)O)C1=O (centres undefined)	none
CCOCCSc1n[nH]c(=O)n1CCc1ccccc1	none
CC1CCCCN1CCCNc1ccc(C(CC(N)=O)NC(=O)Cc2ccc(Cl)cc2)cc1[N+](=O)[O-] (centres undefined)	none
COc1ccc(-c2nc3nc(C)cc(C)n3n2)cc1	CHX counter 17, Shiga toxin inh 37
C/C(=N\NC(=O)CSc1nc(C)cc(C)n1)c1ccc2c(c1)OCCO2	CHX counter 38, Shiga toxin inh 84 (no result: NS1 function inh)
COc1ccc(C2=NOC(C(=O)NC3CCCCC3)C2)cc1OC (centres undefined)	none
Cc1ccc(-c2csc(NC(=O)c3ccc([N+](=O)[O-])o3)n2)cc1	none
Cc1ccccc1-c1nnc(-c2ccccc2C)o1	CHX counter 23, Shiga toxin inh 42
Cc1c([N+](=O)[O-])c(C(=O)Nc2ccc3c(c2)OCCO3)nn1C	CHX counter 52, Shiga toxin inh 85
CCCCN(C(=O)c1cc2c(s1)CCCCC2)c1c(N)n(CCC)c(=O)[nH]c1=O	none (no result: CHX counter, NS1 function inh, Shiga toxin inh)
c1ccc(CCSc2nccn2-c2ccccc2)cc1	CHX counter 52, Shiga toxin inh 120
Cc1ccc(-n2ncc3c(NCc4ccco4)ncnc32)cc1C	CHX counter 51, Shiga toxin inh 91 (no result: NS1 function inh)
O=C(CSc1ccc2ccccc2c1)NCc1cccs1	CHX counter 32
CCn1cc(C(=O)NNC(=O)c2ccc(Cl)cc2)c(=O)c2ccc(C)nc21	none (no result: NS1 function inh)
CNc1nc(-c2ccc(S(=O)(=O)N3CCCCC3)cc2)cs1	none (no result: CHX counter, NS1 function inh, Shiga toxin inh)
c1cc2c(cc1-c1cnc3n1CCC3)OCCO2	Shiga toxin inh 86.9
Fc1ccc(CSc2nnc(-c3cccs3)o2)cc1	CHX counter 65, Shiga toxin inh 101
Cc1ccc2[nH]c3c(c2c1)CN(C(=O)CN1CCCCC1)CC3	none
O=c1cc(-c2ccc(O)cc2)oc2cc(OC3OC(CO)C(O)C(O)C3O)c(C3OC(CO)C(O)C(O)C3O)c(O)c12 (centres undefined)	none (no result: SARS PLpro yeast, NS1 function inh)
Cc1ccc(NC(=O)c2ccc(CSc3ccccn3)cc2)cc1	CHX counter 31, Shiga toxin inh 82
O=C(CCS(=O)(=O)c1ccccc1)Nc1ccc2c(c1)OCO2	CHX counter 55.4, Shiga toxin inh 112.1
CCOc1cc(/C=N/NC(=O)CCCC(=O)NC2CCCCC2)ccc1O	none
Nc1[nH]c(=O)[nH]c(=O)c1N=Nc1ccc(C(=O)O)cc1	none
Cc1cc2n(n1)SC(Nc1ccc(F)cc1)N2 (centres undefined)	CHX counter 13, Shiga toxin inh 41
Cc1ccc(C)n1-c1ccc(N(C)C)cc1	none (no result: NS1 function inh)
O=C(COC(=O)c1cnccn1)c1ccc2ccccc2c1	none
O=C(NCCc1ccc(F)cc1)c1ccncc1	CHX counter 15.5, Shiga toxin inh 86.8
Cn1c(NCc2c(O)ccc3ccccc23)nc2ccccc21	none
Clc1ccc2nc(COc3ccccc3)[nH]c2c1	CHX counter 34 (no result: Shiga toxin inh)
O=C(CN(C(=O)c1csnn1)c1ccc(F)c(Cl)c1)NC1CCCCC1	CHX counter 30.1
Cc1ccc2[nH]c(=O)c3cc(C(=O)N(C)C4CCCCC4)sc3c2c1	none
Cc1nc2ccc(S(=O)(=O)Nc3ccc(-c4nc5cccnc5s4)cc3)cc2s1	CHX counter 37, Shiga toxin inh 49
O=C(Nc1ccccc1)N1CCN(c2nc3ccccc3s2)CC1	CHX counter 26.7
O=C(CCC1CCCC1)Nc1ccc(Br)cn1	CHX counter 17.8, Shiga toxin inh 89.2
CC(C)(C)NS(=O)(=O)c1ccc(NS(C)(=O)=O)cc1	none
O=C(NCc1ccc2c(c1)OCO2)Oc1ccccc1	none
COc1ccc(/C=C(\C#N)C(=O)OCC(=O)NC2CC2)cc1	none (no result: NS1 function inh)
COc1ccc(OC)c(Nc2cc(-c3ccccc3)nc(N)n2)c1	none
COC(=O)c1sc(-c2ccc(Cl)cc2)cc1N	CHX counter 66, Shiga toxin inh 80
Cc1nc(-c2ccc(Cl)cc2)sc1C1(C)CC(c2cccc(F)c2)=NO1 (centres undefined)	CHX counter 27.7, Shiga toxin inh 52.0
O=C(CSc1ccc2c(c1)OCCO2)Nc1ccc2c(c1)OCO2	CHX counter 15.0
CCc1sc(C(=O)Nc2nccs2)cc1C	CHX counter 57.2, Shiga toxin inh 55.5
CCC(Oc1ccccc1)C(=O)NCCOC (centres undefined)	none
CCCCc1ccc(NC(=O)C(C)CC)cc1 (centres undefined)	CHX counter 48.3, Shiga toxin inh 50.5
Cc1ccc(-c2csc(NC(=O)c3ccno3)n2)cc1	CHX counter 22
CC(C)(C)c1ccc(NC(=O)COC(=O)C2(C)CC2(Cl)Cl)cc1 (centres undefined)	CHX counter 49, Shiga toxin inh 77 (no result: NS1 function inh)
Cc1ccc(C2C3=C(CCCC3=O)Nc3[nH]c(=S)[nH]c(=O)c32)cc1 (centres undefined)	none
C/C(=N\NC(=O)c1ccc2nc[nH]c2c1)c1ccc([N+](=O)[O-])cc1	none
O=C(c1cc(-c2ccc(Br)cc2)on1)N1CCCC1	CHX counter 33, Shiga toxin inh 118
CCOC(=O)c1c(C)oc(NC(=O)CCl)c1C(=O)OCC	SARS PLpro yeast inconclusive (no result: NS1 function inh)
COCC(C)NC(=O)c1noc2c1CCc1cc(OC)ccc1-2 (centres undefined)	CHX counter 33, Shiga toxin inh 83
COc1cccc(-c2nnn(CCc3nn[nH]n3)n2)c1	none
COc1cc(NC(=O)c2ccccc2)cc(OC)c1	CHX counter 30
COc1cc(C(=O)Nc2nnc(C3CC3)s2)ccc1OCc1c(C)noc1C	none (no result: NS1 function inh)
COc1ccccc1NC(=O)c1sc2nc(-c3ccco3)ccc2c1N	CHX counter 20
O=C(Nc1ccc2ncccc2c1)c1ccccc1Br	CHX counter 38, Shiga toxin inh 41
CCOc1ccc(-c2nnc(NC(=O)c3ccc(OCC(C)C)c(OC)c3)o2)cc1	CHX counter 25.5
O=c1cnnc(N/N=C/c2cccs2)[nH]1	none
COCC(C)n1c(C)cc(C(=O)CSc2nnnn2C2CCCC2)c1C (centres undefined)	none (no result: CHX counter, NS1 function inh, Shiga toxin inh)
COc1cccc(/C=N/N2CCN(C)CC2)c1	CHX counter 29
Cc1cccc(-n2ncc3c(NCc4ccccn4)ncnc32)c1	CHX counter 29, Shiga toxin inh 70
CCC(=O)Nc1cc(NC(=O)CSc2ncc(-c3ccc(F)cc3)n2Cc2ccco2)ccc1C	CHX counter 27.2, Shiga toxin inh 76.2
CCOc1cc(NC(=S)NCCc2ccccc2)c(OCC)cc1NC(C)=O	none
CC1CCc2sc(C(=O)NC3CCCCC3)cc2C1 (centres undefined)	none (no result: CHX counter, NS1 function inh, Shiga toxin inh)

Screens (PubChem BioAssay)
